Reference: PubChem BioAssay (EPA / NIEHS)
Active and inactive are the calls of the source. Rule for the calls: active = hit-call score of the fitted dose curve at least 0.9, where 1 is the maximum; inactive = score below 0.9.

Columns and labels:
[1] = read-out: Plasminogen activator inhibitor-1 (PAI1), SERPINE1 (gene 5054); experiment: BSK_hDFCGF_PAI1: BioMAP Diversity Plus: hDFCGF Assay for Plasminogen activator inhibitor-1 (PAI1) Biomarker Activity (AID 2283066); details: primary human foreskin fibroblasts; actives raise or lower the signal
Summary of the method: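 Human foreskin fibroblasts in the hDFCGF system were dosed with compound for 24 h; PAI-1 was quantified by ELISA. Bidirectional curve fitting used DMSO as negative control and baseline.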

[2] = read-out: Intercellular Adhesion Molecule 1 (ICAM1), ICAM1 (gene 3383); experiment: BSK_KF3CT_ICAM1: BioMAP Diversity Plus: KF3CT Assay for Intercellular Adhesion Molecule 1 (ICAM1) Biomarker Activity (AID 2283067); details: primary human keratinocytes with fibroblasts; actives raise or lower the signal
Summary of the method: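 Cell-surface ICAM-1 was measured by ELISA 24 h after dosing primary human skin keratinocytes co-cultured with fibroblasts. Parallel SRB staining tracked overt cytotoxicity. Gain or loss of signal was fitted relative to DMSO.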

[3] = read-out: Interferon-gamma inducible Protein 10 (IP10), CXCL10 (gene 3627); experiment: BSK_KF3CT_IP10: BioMAP Diversity Plus: KF3CT Assay for Interferon-gamma inducible Protein 10 (IP10) Biomarker Activity (AID 2283068); details: primary human keratinocytes with fibroblasts; actives raise or lower the signal
Summary of the method: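 KF3CT co-culture (keratinocytes + foreskin fibroblasts), 24 h compound, IP-10 by ELISA; bidirectional fit vs DMSO baseline.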

[4] = BSK_KF3CT_SRB: Viability Assessment in the BioMAP Diversity Plus: KF3CT Assay (AID 2283069); details: primary human keratinocytes with fibroblasts;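 note: total protein by sulforhodamine B staining as a cytotoxicity measure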
Summary of the method: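 Human keratinocyte and foreskin fibroblast co-culture exposed to chemical for 24 h. Total protein measured in parallel cultures by 0.1% sulforhodamine B staining after 10% TCA fixation, read at 560 nm; bidirectional fit relative to DMSO.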

[5] = read-out: Interleukin-1 alpha (IL1a), IL1A (gene 3552); experiment: BSK_KF3CT_IL1a: BioMAP Diversity Plus: KF3CT Assay for Interleukin-1 alpha (IL1a) Biomarker Activity (AID 2283070); details: primary human keratinocytes with fibroblasts; actives raise or lower the signal
Summary of the method: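 Primary human keratinocyte plus foreskin fibroblast co-culture, dosed and measured at 24 h in 96-well plates. IL-1a level quantified by ELISA; bidirectional fit relative to DMSO.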

[6] = read-out: TIMP metallopeptidase inhibitor 2 (TIMP2), TIMP2 (gene 7077); experiment: BSK_KF3CT_TIMP2: BioMAP Diversity Plus: KF3CT Assay for TIMP metallopeptidase inhibitor 2 (TIMP2) Biomarker Activity (AID 2283071); details: primary human keratinocytes with fibroblasts; actives raise or lower the signal
Summary of the method: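 Human primary keratinocyte/foreskin fibroblast co-culture dosed with chemical and sampled at 24 h. TIMP-2 levels quantified by ELISA; bidirectional fitting against DMSO negative control as baseline.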

[7] = read-out: Transforming growth factor beta 1 (TGFb1), TGFB1 (gene 7040); experiment: BSK_KF3CT_TGFb1: BioMAP Diversity Plus: KF3CT Assay for Transforming growth factor beta 1 (TGFb1) Biomarker Activity (AID 2283072); details: primary human keratinocytes with fibroblasts; actives raise or lower the signal
Summary of the method: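 Human keratinocyte plus foreskin fibroblast primary co-culture, dosed with chemical for 24 h. TGF-b1 quantified by ELISA. Activity fitted bidirectionally against DMSO negative control as baseline.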

[8] = read-out: C-C motif chemokine 2 (Homo sapiens) (UniProt P13500); experiment: BSK_KF3CT_MCP1: BioMAP Diversity Plus: KF3CT Assay for Monocyte Chemoattractant Protein 1 (MCP1/CCL2) Biomarker Activity (AID 2283073); details: primary human keratinocytes with fibroblasts; actives raise or lower the signal
Summary of the method: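 ELISA read-out of MCP-1, 24 h post-dose, in primary human skin keratinocytes co-cultured with fibroblasts. Parallel SRB staining monitors cytotoxicity; changes fitted both directions relative to DMSO.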

[9] = read-out: Matrix Metallopeptidase 9 (MMP9), MMP9 (gene 4318); experiment: BSK_KF3CT_MMP9: BioMAP Diversity Plus: KF3CT Assay for Matrix Metallopeptidase 9 (MMP9) Biomarker Activity (AID 2283074); details: primary human keratinocytes with fibroblasts; actives raise or lower the signal;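 for AC50: MMP9 protein level quantified by ELISA in the co-culture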
Summary of the method: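 Human keratinocyte and foreskin fibroblast co-culture exposed to chemicals for 24 h; MMP9 biomarker measured by ELISA, bidirectional fitting relative to DMSO; cytotoxicity tracked by SRB total protein staining in parallel cultures.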

[10] = read-out: urokinase plasminogen activator (uPA), PLAU (gene 5328); experiment: BSK_KF3CT_uPA: BioMAP Diversity Plus: KF3CT Assay for urokinase plasminogen activator (uPA) Biomarker Activity (AID 2283075); details: primary human keratinocytes with fibroblasts; actives raise or lower the signal
Summary of the method: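 Primary human keratinocyte/foreskin fibroblast co-culture exposed to chemical; uPA measured by ELISA at 24 h. Bidirectional fit versus DMSO, with parallel SRB total-protein staining for cytotoxicity.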

CD40, CD40 (gene 958) = experiment: BSK_LPS_CD40: BioMAP Diversity Plus: LPS Assay for CD40 Biomarker Activity (AID 2283076); details: primary human HUVEC with PBMC; actives raise or lower the signal
Summary of the method: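 In the LPS system of human endothelial cells with peripheral blood mononuclear cells, CD40 levels were read by ELISA 24 h post-treatment. Signal changes in either direction were fitted against the DMSO baseline, with parallel SRB protein staining.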

[11] = read-out: E-selectin (Homo sapiens) (UniProt P16581); experiment: BSK_LPS_Eselectin: BioMAP Diversity Plus: LPS Assay for Eselectin Biomarker Activity (AID 2283077); details: primary human HUVEC with PBMC; actives raise or lower the signal
Summary of the method: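 E-selectin ELISA on LPS-stimulated endothelial cell/PBMC co-cultures, read 24 h post-treatment; gains and losses fitted against DMSO. Parallel SRB staining (0.1% SRB after 10% TCA fixation, 560 nm) flags overt cytotoxicity.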

[12] = read-out: Interleukin-8 (IL8), CXCL8 (gene 3576); experiment: BSK_LPS_IL8: BioMAP Diversity Plus: LPS Assay for Interleukin-8 (IL8) Biomarker Activity (AID 2283078); details: primary human HUVEC with PBMC; actives raise or lower the signal
Summary of the method: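 ELISA read-out of IL-8 after 24 h chemical treatment of LPS-activated endothelial/PBMC human primary co-cultures. Changes either up or down relative to DMSO; overt cytotoxicity checked by sulforhodamine B staining in parallel wells.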

[13] = BSK_LPS_SRB: Viability Assessment in the BioMAP Diversity Plus: LPS Assay (AID 2283079); details: primary human HUVEC with PBMC;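 note: total protein by sulforhodamine B absorbance as a cytotoxicity measure; measured one day after compound addition; fitted in both directions against DMSO so loss or gain of signal counts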
Summary of the method: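 SRB viability endpoint: cells fixed with 10% TCA, stained with 0.1% SRB, read at 560 nm, 24 h post-dose. HUVEC/PBMC co-culture; signal change in either direction scored relative to DMSO.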

[14] = read-out: Interleukin-1 alpha (IL1a), IL1A (gene 3552); experiment: BSK_LPS_IL1a: BioMAP Diversity Plus: LPS Assay for Interleukin-1 alpha (IL1a) Biomarker Activity (AID 2283080); details: primary human HUVEC with PBMC; actives raise or lower the signal
Summary of the method: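 Readout is IL-1a level by ELISA, 24 h post-dose, fitted as gain or loss relative to DMSO. System: LPS-activated human primary co-culture of vascular endothelium and peripheral blood mononuclear cells, with parallel SRB total-protein cytotoxicity.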

[15] = read-out: Monocyte Chemoattractant Protein-1 (MCP1), CCL2 (gene 6347); experiment: BSK_LPS_MCP1: BioMAP Diversity Plus: LPS Assay for Monocyte Chemoattractant Protein-1 (MCP1) Biomarker Activity (AID 2283081); details: primary human HUVEC with PBMC; actives raise or lower the signal;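 for AC50: secreted MCP-1 protein quantified by ELISA in culture supernatant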
Summary of the method: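 Secreted MCP-1 read by ELISA at 24 h post-dosing in an LPS-activated co-culture of endothelial cells with peripheral blood mononuclear cells. Fits run in both directions, DMSO as baseline; parallel SRB staining tracks overt cytotoxicity.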

[16] = BSK_LPS_PGE2: BioMAP Diversity Plus: LPS Assay for Prostaglandin E2 (PGE2) Biomarker Activity (AID 2283082); details: primary human HUVEC with PBMC; actives raise or lower the signal;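 for AC50: secreted prostaglandin E2 measured by ELISA in LPS-stimulated co-culture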
Summary of the method: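 HUVEC plus PBMC co-culture stimulated with LPS; secreted PGE2 quantified by ELISA 24 h after chemical dosing. Activity fitted bidirectionally against DMSO as negative control and baseline; parallel SRB total-protein staining served as cytotoxicity check.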

[17] = read-out: Macrophage colony-stimulating factor (MCSF), CSF1 (gene 1435); experiment: BSK_LPS_MCSF: BioMAP Diversity Plus: LPS Assay for Macrophage colony-stimulating factor (MCSF) Biomarker Activity (AID 2283083); details: primary human HUVEC with PBMC; actives raise or lower the signal
Summary of the method: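 Bidirectional fitting against DMSO was applied to M-CSF levels read by ELISA at 24 h post-dose. The system pairs human umbilical vein endothelium with peripheral blood mononuclear cells; parallel SRB staining tracked cytotoxicity.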

[18] = read-out: Tissue Factor, F3 (gene 2152); experiment: BSK_LPS_TissueFactor: BioMAP Diversity Plus: LPS Assay for Tissue Factor Biomarker Activity (AID 2283084); details: primary human HUVEC with PBMC; actives raise or lower the signal
Summary of the method: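 Compound was added to an endothelial cell/PBMC co-culture, and after 24 h tissue factor (CD142) was read by ELISA. Gain or loss of signal was fitted against a DMSO baseline, and parallel SRB staining (560 nm) tracked overt cytotoxicity.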

[19] = read-out: Tumor necrosis factor (Homo sapiens) (UniProt P01375); experiment: BSK_LPS_TNFa: BioMAP Diversity Plus: LPS Assay for Tumour Necrosis Factor alpha (TNFa) Biomarker Activity (AID 2283085); details: primary human HUVEC with PBMC; actives raise or lower the signal
Summary of the method: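 Human umbilical vein endothelial cells co-cultured with PBMC were exposed to test chemical and TNFa measured by ELISA 24 h after dosing. Bidirectional curve fitting was done relative to DMSO as negative control and baseline.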

Measured: AC50

Sequence of E-selectin (Homo sapiens) (P16581 whole entry, looked up): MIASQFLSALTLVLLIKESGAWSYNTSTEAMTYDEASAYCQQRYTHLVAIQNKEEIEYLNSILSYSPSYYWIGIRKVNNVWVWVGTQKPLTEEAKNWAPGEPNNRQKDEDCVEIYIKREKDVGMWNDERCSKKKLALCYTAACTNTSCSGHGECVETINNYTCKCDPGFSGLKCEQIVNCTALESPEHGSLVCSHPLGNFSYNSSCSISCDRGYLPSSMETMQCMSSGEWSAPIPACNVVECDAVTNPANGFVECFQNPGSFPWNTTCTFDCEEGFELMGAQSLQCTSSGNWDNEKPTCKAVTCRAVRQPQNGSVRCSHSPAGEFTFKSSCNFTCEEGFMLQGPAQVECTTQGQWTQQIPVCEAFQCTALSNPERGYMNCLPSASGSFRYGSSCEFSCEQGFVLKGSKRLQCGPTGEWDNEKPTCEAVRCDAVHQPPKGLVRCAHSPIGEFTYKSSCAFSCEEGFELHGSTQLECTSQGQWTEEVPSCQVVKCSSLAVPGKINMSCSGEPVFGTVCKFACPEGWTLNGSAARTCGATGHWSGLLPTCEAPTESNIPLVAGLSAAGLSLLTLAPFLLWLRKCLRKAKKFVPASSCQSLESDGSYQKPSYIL
Sequence of Tumor necrosis factor (Homo sapiens) (P01375 whole entry, looked up): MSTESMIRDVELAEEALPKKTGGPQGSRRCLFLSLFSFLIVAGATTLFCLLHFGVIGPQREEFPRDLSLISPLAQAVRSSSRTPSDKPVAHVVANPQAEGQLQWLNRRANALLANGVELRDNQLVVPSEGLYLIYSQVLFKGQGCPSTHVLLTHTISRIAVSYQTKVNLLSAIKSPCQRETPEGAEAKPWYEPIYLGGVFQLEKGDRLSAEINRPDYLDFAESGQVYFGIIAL

Nc1ccc(N=Nc2ccccc2)cc1
active: [9] 20 µM | [16] 3.55 µM
not listed: [19]
inactive: all other assays above

Clc1ccc(C(c2ccc(Cl)cc2)C(Cl)(Cl)Cl)cc1
inactive: [16]
active: [1] 8.38 µM | [2] 27.7 µM | [3] 16.3 µM | [4] 18.7 µM | [5] 25.1 µM | [6] 11.7 µM | [7] 14.8 µM | [8] 12.7 µM | [9] 11 µM | [10] 20.1 µM | CD40, CD40 (gene 958) 20 µM | [11] 31.7 µM | [12] 27.4 µM | [13] 28.9 µM | [14] 14.6 µM | [15] 33.1 µM | [17] 19.5 µM | [18] 38.7 µM

CC(C)(C)C(O)(CCc1ccc(Cl)cc1)Cn1cncn1 (stereo not drawn)
not listed: [8] | [19]
inactive: all other assays above

O=[N+]([O-])c1ccc(Oc2ccc(Cl)cc2Cl)cc1
active: [9] 8.09 µM | CD40, CD40 (gene 958) 20 µM | [14] 27.2 µM | [15] 25.7 µM | [17] 31.1 µM
inactive: all other assays above

Cc1cc(N=Nc2ccccc2C)ccc1N
active: [1] 32.1 µM | [2] 31.8 µM | [3] 33.7 µM | [4] 29.9 µM | [5] 37.9 µM | [6] 20 µM | [7] 28.5 µM | [9] 19.9 µM | [10] 39.2 µM | [13] 9.83 µM | [16] 3.97 µM
inactive: [8] | CD40, CD40 (gene 958) | [11] | [12] | [14] | [15] | [17] | [18] | [19]

O=Cc1ccco1
not listed: [8] | [19]
inactive: all other assays above

CS(=O)(=O)NC(=O)c1cc(Oc2ccc(C(F)(F)F)cc2Cl)ccc1[N+](=O)[O-]
not listed: [19]
inactive: all other assays above
